Hits are enriched below; roughly 3.1% of the tested compounds scored in any of these assays.
E coli Lon inh: inhibitors of E. coli Lon protease, primary screen, biochemical, fluorescence polarization | P0A9M0 | purified E. coli Lon protease | inhibition, % at 7.94 µM | 360,000 tested, 0.42% active; in the data active = inhibition above about 13%, passing the limit was not always enough
Target sequence (P0A9M0 whole entry, looked up): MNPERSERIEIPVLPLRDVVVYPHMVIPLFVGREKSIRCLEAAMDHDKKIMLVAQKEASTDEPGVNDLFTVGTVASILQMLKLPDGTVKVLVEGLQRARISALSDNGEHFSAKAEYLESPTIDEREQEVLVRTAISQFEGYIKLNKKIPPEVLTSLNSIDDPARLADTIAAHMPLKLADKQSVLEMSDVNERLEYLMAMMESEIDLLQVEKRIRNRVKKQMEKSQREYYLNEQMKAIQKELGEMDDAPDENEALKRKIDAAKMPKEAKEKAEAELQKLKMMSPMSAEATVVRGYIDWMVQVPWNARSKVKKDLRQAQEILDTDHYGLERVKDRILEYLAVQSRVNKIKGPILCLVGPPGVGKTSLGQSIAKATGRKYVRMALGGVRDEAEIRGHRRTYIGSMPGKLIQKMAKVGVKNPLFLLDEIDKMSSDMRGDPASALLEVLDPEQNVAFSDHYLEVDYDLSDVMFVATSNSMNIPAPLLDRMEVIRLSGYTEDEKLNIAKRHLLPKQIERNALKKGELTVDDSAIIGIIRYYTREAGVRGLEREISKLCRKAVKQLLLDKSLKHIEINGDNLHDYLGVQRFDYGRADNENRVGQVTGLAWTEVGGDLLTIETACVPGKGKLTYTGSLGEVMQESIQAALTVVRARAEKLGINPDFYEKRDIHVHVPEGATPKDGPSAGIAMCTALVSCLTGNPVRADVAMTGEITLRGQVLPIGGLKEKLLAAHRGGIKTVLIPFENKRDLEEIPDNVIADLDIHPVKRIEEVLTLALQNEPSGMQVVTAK
PAFAH2 FP inh: PAFAH2 enzyme inhibitors, primary screen, biochemical, fluorescence polarization, human; recombinant PAFAH2, FP-rhodamine activity probe; inhibition, % at 3.39 µM; 340,000 tested, 0.99% active; AID 492956, 2010;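 active = inhibition above the mean over all tested compounds plus 3 SD, cut at about 30% in these data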;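 also: inhibitors block probe labeling of enzyme so polarization drops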
PAFAH1B2 inh: PAFAH1B2 enzyme inhibitors, primary screen, biochemical, fluorescence polarization, human | Platelet-activating factor acetylhydrolase IB subunit alpha2 (Homo sapiens), P68402 | recombinant PAFAH1B2, FP-rhodamine activity probe | inhibition, % at 3.39 µM | 340,000 tested, 1.2% active;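 active = inhibition above the mean of all tested compounds plus 3 SD, cut at about 24% in these data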
pPAFAH inh: pPAFAH enzyme inhibitors, primary screen, biochemical, fluorescence polarization, human; recombinant pPAFAH, FP-rhodamine probe fluorescence polarization; inhibition, % at 3.39 µM; 330,000 tested, 1.5% active; AID 463082, 2010;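 active = inhibition above the mean inhibition across the screen plus 3 SD, cut at about 25% in these data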;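 also: inhibitors block binding of the rhodamine activity-based probe so polarization drops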
Rin1-Abl PPI inh: inhibitors of Rin1-Abl protein binding, primary screen, biochemical, TR-FRET. Tyrosine-protein kinase ABL1 (Homo sapiens) + Ras and Rab interactor 1 (Homo sapiens), …. 360,000 tested, 0.4% active. inhibition, % at 7.35 µM; in the data active = inhibition above about 5%, passing the limit was not always enough
PAFAH1B3 FP inh: PAFAH1B3 enzyme inhibitors, primary screen, biochemical, fluorescence polarization, human | recombinant PAFAH1B3, FP-rhodamine probe | inhibition, % at 3.39 µM | 340,000 tested, 0.28% active | Platelet-activating factor acetylhydrolase IB subunit alpha1 (Homo sapiens), Q15102;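 active = inhibition above the screen-wide average of all tested compounds plus 3 SD, cut at about 25% in these data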
PAFAH2 FP conf: PAFAH2 enzyme inhibitors, confirmation, biochemical, fluorescence polarization, human; inhibition, % at 3.39 µM; recombinant PAFAH2, FP-rhodamine activity probe; shares compounds with PAFAH2 FP inh; 2,300 tested, 65% active; AID 493030, 2011;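 active = mean inhibition over three repeats above a set limit taken from the earlier primary screen, cut at about 30% in these data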;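 also: inhibitor blocks binding of rhodamine activity probe so polarization falls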
Large screens that a line does not name were inactive (follow-up assays come after a bar, where shown).

C=CCn1c(C)cc(C(=O)COC(=O)c2ccc3c(c2)NC(=O)CS3)c1C	PAFAH2 FP inh 41 | PAFAH2 FP conf inactive
CC(=O)Nc1cc(-c2cccc(C(=O)NCCO)c2)cn2c(-c3cccc(C(F)(F)F)c3)cnc12	none (no result: PAFAH2 FP inh, PAFAH1B2 inh, pPAFAH inh, PAFAH1B3 FP inh)
O=C(O)C1CSC(c2ccco2)N1 (configuration not stated)	PAFAH2 FP inh 32 | PAFAH2 FP conf inactive
O=C(COC(=O)CC1CCCC1)Nc1cccc(F)c1	PAFAH2 FP inh 81 | PAFAH2 FP conf 81
O=C(Nc1ccc2c(c1)OCO2)c1ccc2c(c1)OCO2	none
O=C(O)COc1ccccc1/C=C1\SC(=S)N(/N=C/c2ccccc2O)C1=O	PAFAH2 FP inh 42 | PAFAH2 FP conf 32
CC(=O)c1c(C)[nH]c(C(=O)OCC(=O)N2CCc3ccccc3C2)c1C	PAFAH2 FP inh 30 | PAFAH2 FP conf inactive
CC(C)(C)c1ccc(OCCCC(=O)Nc2nnc(C3CC3)s2)cc1	none (no result: PAFAH2 FP inh, PAFAH1B2 inh, pPAFAH inh, PAFAH1B3 FP inh)
CC(=O)c1ccc(S(=O)(=O)Nc2ccc(C(=O)N(C)CC(=O)Nc3cccc(C)c3C)cc2)cc1	none
COc1ccc(/C=C/C(=O)OCC(=O)NCc2ccccc2Cl)cc1OC	PAFAH2 FP inh 79 | PAFAH2 FP conf 76
CCN(CC)C(=O)C(=O)c1cccn1-c1cccc(OC)c1C#N	none
CCCC1(CC)C(=O)NC(=O)N=C1N (configuration not stated)	none (no result: pPAFAH inh)
O=C(COC(=O)c1cccnc1Cl)Nc1ccc2c(c1)OCO2	PAFAH2 FP inh 75 | PAFAH2 FP conf 60
Fc1cccc(Cc2c(C3CCCCC3)nc3ccc(Br)cn23)c1	none (no result: PAFAH2 FP inh, PAFAH1B2 inh, pPAFAH inh, PAFAH1B3 FP inh)
O=C(OCC(=O)N1CCc2ccccc21)c1ccccc1	PAFAH2 FP inh 47 | PAFAH2 FP conf 38
Cc1c(C(=O)OCC(=O)Nc2ccc3c(c2)OCO3)cccc1[N+](=O)[O-]	PAFAH2 FP inh 72 | PAFAH2 FP conf 64
CCC(C)c1ccc(NC(=O)COC(=O)C2=COCCO2)cc1 (configuration not stated)	PAFAH2 FP inh 69 | PAFAH2 FP conf 58
COc1cc(C(=O)NNC(=S)NC(=O)c2ccc(F)cc2)cc(OC)c1OC	PAFAH2 FP inh 51 | PAFAH2 FP conf inactive
COC(=O)[C@H]1C[C@H](OC(=O)Nc2cccs2)[C@@]2(O)CN(S(=O)(=O)c3ccc(C)cc3)CC2[C@H]1C(=O)OC (some centres not stated)	none (no result: PAFAH2 FP inh, PAFAH1B2 inh, pPAFAH inh, PAFAH1B3 FP inh)
COC(=O)c1ccc(CNC(=O)CN2C(=O)NC(Cc3ccccc3)(c3ccccc3)C2=O)cc1 (configuration not stated)	none (no result: PAFAH2 FP inh, PAFAH1B2 inh, pPAFAH inh, PAFAH1B3 FP inh)
Cc1onc(C(=O)Nc2cccnc2Cl)c1[N+](=O)[O-]	none
O=C(O)c1ccc(/C=N/Nc2ccc(S(=O)(=O)N3CCCC3)cc2[N+](=O)[O-])cc1	none
CSc1nc2[nH]c(=O)n(O)c(=O)c2n1Cc1ccccc1	PAFAH2 FP inh 37 (no result: pPAFAH inh) | PAFAH2 FP conf inactive
CCOc1ccc(-c2ccc(/C=C3/C(=N)N4C=CSC4=NC3=O)o2)c([N+](=O)[O-])c1	none
CC(C)CNC(=O)COC(=O)c1cccc(S(=O)(=O)NCC(F)(F)F)c1	PAFAH2 FP inh 30.8 | PAFAH2 FP conf inactive
O=C(NNC(=O)c1cccc(O)c1)Nc1ccc([N+](=O)[O-])cc1	PAFAH2 FP inh 49 | PAFAH2 FP conf inactive
C[C@@H]1ON(C)[C@H]2C[C@H]3c4cc(-c5cccc(F)c5)ccc4CCN3C(=O)[C@@H]12	none (no result: pPAFAH inh)
Cc1cccc(C(C)C)c1NC(=O)COC(=O)CN1C(=O)C2CC=CCC2C1=O (configuration not stated)	PAFAH2 FP inh 53 | PAFAH2 FP conf 37
CN(C)c1ccc(C(=O)OCC(=O)NCC2CCCO2)cc1 (configuration not stated)	PAFAH2 FP inh 62 | PAFAH2 FP conf 56
COc1cc(NC(=O)c2ccc([N+](=O)[O-])cc2)c(OC)cc1NC(=O)CC(C)C	none
O=C(C[C@H]1C/C=C\CC[C@H](Cc2ccc(F)cc2)C(=O)O[C@@H](c2ccccc2)CNC1=O)N[C@H](CO)Cc1ccccc1	none
CN(C)c1ccc(C(=O)OCC(=O)N2CCCCCC2)cc1	PAFAH2 FP inh 57 | PAFAH2 FP conf 55
COc1ccc(OC)c(/C=C/C(=O)OCC(=O)Nc2cccc(C(C)=O)c2)c1	PAFAH2 FP inh 68 | PAFAH2 FP conf 62
Cc1ncc(C(O)c2ccccc2)n1Cc1ccccc1 (configuration not stated)	none (no result: PAFAH2 FP inh, PAFAH1B2 inh, pPAFAH inh, PAFAH1B3 FP inh)
Cc1ccc(C(=O)O/N=C(/c2nonc2N)N(C)C)cc1	PAFAH2 FP inh 51 | PAFAH2 FP conf 41
CC(C)(C)c1ccc(OCc2ccc(C(=O)N3CCOCC3)o2)cc1	none
C/C=C/C(=O)OCC(=O)Nc1ccc(OC)c(OC)c1	none
COc1ccc(/C=C/C(=O)OCC(=O)NCCc2ccccc2)c(OC)c1	PAFAH2 FP inh 76 | PAFAH2 FP conf 60
O=C(COC(=O)C1CC2CCCC(C1)C2=O)Nc1ccc(Cl)cn1 (configuration not stated)	PAFAH2 FP inh 47 | PAFAH2 FP conf inactive
NC(=O)COC(=O)c1ccc(Oc2ccccc2)cc1	none
Cc1cc(C)c(NC(=O)COC(=O)C2=COCCO2)c(C)c1	none (no result: PAFAH2 FP inh, PAFAH1B2 inh, pPAFAH inh, PAFAH1B3 FP inh)
Cc1c(C(=O)OCC(=O)NCc2ccc3c(c2)OCO3)cccc1[N+](=O)[O-]	none
Cc1ccc(S(=O)(=O)N2CCN(C(=O)COC(=O)C3CC3C)CC2)c(C)c1 (configuration not stated)	none
COc1ccccc1/C=C/C(=O)OCC(=O)N1c2ccccc2CC1C (configuration not stated)	PAFAH2 FP inh 34 | PAFAH2 FP conf inactive
OCC1(CCc2ccccc2)CCCN(CCCc2ccccc2)C1 (configuration not stated)	none
COc1ccc2nc(NC(=O)CSc3nnc(N)s3)sc2c1	none
CCCCC[C@H](O)/C=C/C1C(=O)C=C[C@H]1C/C=C\CCCC(=O)OC (some centres not stated)	none (no result: pPAFAH inh)
Cc1sc2nc(-c3ccco3)oc(=O)c2c1C	PAFAH2 FP inh 62 | PAFAH2 FP conf 47
COc1ccc(C(=O)OCC(=O)Nc2ccccc2)cc1[N+](=O)[O-]	PAFAH2 FP inh 71 | PAFAH2 FP conf 73
COc1cc(/C=C/C(=O)OCC(=O)NCc2ccco2)cc(OC)c1OC	none
CCC(c1nnnn1-c1c(C)cccc1C)N1CCN(c2ccccn2)CC1 (configuration not stated)	none (no result: PAFAH2 FP inh, PAFAH1B2 inh, pPAFAH inh, Rin1-Abl PPI inh, PAFAH1B3 FP inh)
O=C(O)CN1C(=O)/C(=C\c2ccccc2OCc2ccc(Cl)cc2)SC1=S	PAFAH2 FP inh 30 | PAFAH2 FP conf inactive
CCOC(=O)N1CCN(C(=O)c2ccccc2NC(=O)c2ccc(Br)cc2)CC1	PAFAH2 FP inh 44 | PAFAH2 FP conf inactive
CCOc1ncccc1C(=O)OCC(=O)Nc1ccc2c(c1)OCCO2	PAFAH2 FP inh 55 | PAFAH2 FP conf 47
CC1Cc2ccccc2N1C(=O)COC(=O)c1ccc(N(C)C)cc1 (configuration not stated)	PAFAH2 FP inh 55 | PAFAH2 FP conf 55

High-throughput results deposited in PubChem BioAssay by The Scripps Research Institute Molecular Screening Center.
